Source: PubChem (National Center for Advancing Translational Sciences (NCATS))
An excerpt weighted towards active compounds, which were near 9.5% of everything screened.
SARS PLpro yeast = blocks SARS-CoV papain-like protease in a yeast assay; S. cerevisiae expressing SARS-CoV PLpro, growth rescue; Potency, µM (titrated, usually from 32.9 µM), for inactives: at the top dose activity, positive = growth rescue, hits mostly activators; actives 0.19% (n = 330,000); AID 485353; calls by dose curve; note: 0% is about no effect; nearly all actives have a fitted effect of over 55% in size
Pf growth 96h = P. falciparum growth inhibition at 96 hour, primary screen for plastid delayed-death inhibitors; P. falciparum luciferase reporter growth, 96 h; Potency, µM (titrated, usually from 28.7 µM), for inactives: at the highest dose activity change, negative = inhibition, usual class: inhibitors; actives 6.9% (n = 320,000); AID 504834; note: % is set by controls: 0 for no effect and ±100 for the full control effect
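Delayed-death screen, second-generation endpoint: infected erythrocytes, 2% hematocrit, 0.05% parasitemia final; 96 hours at 37 C, 5% CO2; luciferase detection reagent; luminescence decrease equals reduced growth.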
NS1 function inh = inhibitors of influenza NS1 protein function; actives 0.4% (n = 270,000); Potency, µM (highest dose often 46.1 µM), without a hit: at the top dose activity, positive = more growth; AID 2326; calls by dose curve; note: actives are rising curves; nearly all actives have a fitted effect of over 50% in size
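In this qHTS, NS1 from influenza A is expressed in budding yeast, where it slows growth. Cells are switched from glucose to 2% galactose medium (pH 6.0, -URA), treated with compound, and growth recovery is read at OD600.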
RE007 growth inh = less growth of the S. pombe RE007 Vpr strain; S. pombe RE007 Vpr strain, BacTiter-Glo ATP luminescence, 24 h; Potency, µM (highest dose often 92.2 µM), inactives show at the top dose activity change, negative = less growth, actives largely listed as inhibitors; actives 0.21% (n = 360,000); AID 651644; active = well fitted falling curve with a large enough effect; inconclusive = small, poorly fitted or top-dose-only effect; inactive = no such curve, though single readings can be large or run the other way; note: % is set by controls: 0 for no effect and ±100 for the full control effect; nearly all actives have a fitted effect of over 50% in size
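Fission yeast strain RE007, carrying one chromosomally integrated HIV-1 vpr copy, was seeded at OD 0.01 in PMG+AL medium with 23 nL pinned compound. After 24 h at 30 °C and 99% humidity, viability was read by BacTiter-Glo luminescence.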
Pf growth 48h = P. falciparum growth inhibition at 48 hours (one generation); P. falciparum luciferase growth in erythrocytes, 48 h; Potency, µM (doses to about 28.7 µM), for inactives: at the highest dose activity change, negative = inhibition, hits mostly inhibitors; actives 5.9% (n = 310,000); AID 504832; note: % is set by controls: 0 for no effect and ±100 for the full control effect
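Cell-based growth assay: transgenic P. falciparum expressing firefly luciferase, cultured in red cells within RPMI 1640 containing 0.5% w/v Albumax, 24 mM bicarbonate and gentamycin. A drop in luciferase activity indicates inhibition.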
An asterisk follows results filed as active; i = inactive; ? = inconclusive; nt = no result given; [ ] = remark or other dose. Unless noted, calls come from the whole dose curve; as a rule, active = well fitted inhibition curve with a large enough effect; inconclusive = small, poorly fitted or top-dose-only effect, or another doubt; inactive = no such curve, though single readings can be large or run the other way. Potency is the fitted concentration of half-maximal effect.

SMILES | SARS PLpro yeast | Pf growth 96h | NS1 function inh | RE007 growth inh | Pf growth 48h
FC(F)(F)COc1nc(N/N=C/c2cccnc2)nc(N2CCCCC2c2ccccn2)n1 (stereo not given) | -1% | 9.3µM* | nt | -15% | 12µM*
C#Cc1ccc(C(=O)Nc2ccc(N3CCC(C)CC3)c(C(N)=O)c2)cc1 | 0% | ? | nt | -10% | 1.9µM*
CN(c1cccc(NC(=O)CN(c2ccc(Cl)c(Cl)c2)S(=O)(=O)c2ccccc2)c1)S(C)(=O)=O | 22% | ? | ? | 4% | ?
COc1ccc(NS(=O)(=O)c2cc(NC(=O)c3ccc(C)o3)ccc2N2CCCCC2)cc1 | 14% | ? | 26% | -11% | 9.3µM*
CC(=O)Nc1nc2nc(-c3ccccc3)cc(-c3ccccc3)n2n1 | 3% | 41% | 18% | 3% | ?
O=C(CNC(=O)OCc1ccccc1)NCC(=O)Oc1ccc([N+](=O)[O-])cc1 | nt | nt | nt | -6% | nt
CC(C(=O)C12CC3CC(CC(C3)C1)C2)N1CCOCC1 (stereo not given) | 3% | 1.9µM* | 14% | -1% | 27%
NC(=O)C1CCN(C(=O)CCSc2ccc(Cl)cc2)CC1 | -1% | 22% | 0% | -8% | 17%
C=C1[C@H]2O[C@H]2[C@@H](OC(C)=O)[C@@]2(C)[C@@H](OC(C)=O)C[C@@H](OC(C)=O)[C@@](C)(O)[C@@H]2[C@@H](OC(C)=O)[C@@]2(O)[C@@H](C)C(=O)O[C@H]2[C@H]1Cl | nt | nt | nt | 1% | nt
OCCN1C2=NCCCN2c2ccccc21 | -1% | 7.4µM* | 2% | 3% | 0%
O=C(CCN1CCCC1=O)NC1CCCc2c1cnn2-c1ccc(F)cc1F (stereo not given) | 1% | 8% | -7% | 7% | 10%
Cc1nonc1NC(=O)OC1CCCCC1 | -3% | 1µM* | -32% | 0% | ?
CCOc1cccc(C(=O)Nc2cccc(C(=O)NC(C)(C)C)c2)c1 | -2% | 8% | -3% | -18% | -6%
CCOc1ccc(N(CC(=O)NC2CCCCC2)C(=O)CCCC(=O)Nc2ccccn2)cc1 | -4% | ? | -14% | 1% | -7%
Nc1c(C(=O)NCCN2CCOCC2)c2nc3ccccc3nc2n1CCc1ccccc1F | 0% | 13µM* | -86% | 3% | ?
O=C1c2ccccc2C(=O)N1c1cccc(-c2csc(Nc3ccc4c(c3)OCO4)n2)c1 | 15% | 10µM* | 29% | nt | 18%
COc1ccc(C2CC(=O)Oc3c(C(C)C)ccc(C)c32)cc1 (stereo not given) | -35% | nt | nt | -3% | nt
COc1ccc(Cc2nnc(Nc3ccccc3OC)[nH]c2=O)cc1 | 6% | -5% | nt | 18% | ?
COc1ccc(C)cc1NC(=O)/C=C/c1ccc(OC)c(S(=O)(=O)N2CCOCC2)c1 | -11% | 5.2µM* | nt | 11% | 9.3µM*
Cc1[nH]c(=O)[nH]c(=O)c1S(=O)(=O)Nc1ccc(F)cc1Cl | 0% | ? | 3% | 6% | 27%
O=[N+]([O-])c1cccc(C2(O)COc3ccccc3O2)c1 (stereo not given) | 0% | 64% | 5% | -2% | 25%
COc1ccc(NC(=O)CN2CCCCCC2)cc1OC | 6% | 23% | 7% | 2% | 13%
CC(=O)c1ccc(C(=O)N2CCCC(C(=O)c3cc(F)ccc3F)C2)s1 (stereo not given) | 0% | 3% | -7% | 2% | -2%
COc1ccc(CNCc2cc3c(C(C)(C)C)nn(-c4ccccc4)c3[nH]c2=O)cc1 | 1% | nt | -9% | 12% | 0.83µM*
C=CCn1c(SCc2c(C)noc2C)nc2sc3c(c2c1=O)CCCCC3 | -12% | nt | 9% | -1% | 1.9µM*
SMILES | SARS PLpro yeast | Pf growth 96h | NS1 function inh | RE007 growth inh | Pf growth 48h
CN(C(=S)NC(=O)C1CC1)c1ccc(O)cc1 | -1% | 127% | nt | -1% | 82%
COc1cccc([C@@H]2CC=C(C(=O)O)[C@H](c3ccc(Cl)cc3)N2S(=O)(=O)c2ccc(C)cc2)c1 | 0% | 9.3µM* | nt | -7% | ?
NS(=O)(=O)c1ccc(CCNC(=O)C2CCN(S(=O)(=O)c3ccccc3)CC2)cc1 | -1% | 78% | -8% | 4% | -8%
Cc1noc(C)c1NC(=O)N(C)C[C@H]1OCc2cnnn2CCCC(=O)N([C@H](C)CO)C[C@H]1C | nt | nt | nt | 31% | nt
COc1nnc(-c2ccc(C)c(S(=O)(=O)NC(C)C)c2)c2ccccc12 | 1% | 2.6µM* | 0% | 1% | nt
CN(C(=O)c1cc2sccc2n1C)C1CCCCC1 | 8% | 2.6µM* | -12% | -10% | 79%
CCCn1nc2cc(C(=O)NCC34CC5CC(CC(C5)C3)C4)ccc2c1OCC | -3% | ? | 0% | 9% | 12µM*
COCC(C)n1c(SCc2cc(=O)n3cc(C)ccc3n2)nc2ccccc2c1=O (stereo not given) | 0% | ? | nt | 13% | ?
C#CCOCCOCCOCCNc1nc(N2CCN(C(=O)CCCCCCCCCCNC(=O)[C@H](CCCCN)n3cc(CCO)nn3)CC2)nc(N2CCN(C(=O)CCCCCCCCCCNC(=O)[C@H](CCCN=C(N)N)n3cc(C[C@@H](C)CC)nn3)CC2)n1 | 0% | 4.7µM* | nt | 2% | 12µM*
O=C(NCC(c1ccco1)N1CCN(c2ccccc2F)CC1)OCc1ccccc1 (stereo not given) | -27% | ? | -53% | 0% | ?
COc1ccc(Oc2c(C(F)(F)F)oc3cc(OCC(=O)O)ccc3c2=O)cc1 | -2% | 9.3µM* | 5% | -9% | 15%
CCOC(=O)c1ccccc1NC(=O)C1CC(=O)N(c2ccccc2)C1 (stereo not given) | 0% | ? | -11% | 5% | 10%
O=C(NC1CCCCC1)C(c1cccnc1)N(CCc1ccccc1)C(=O)Cc1cccs1 (stereo not given) | -4% | 21% | -2% | -4% | 13µM*
Cc1[nH]c2ccccc2c1SCCNC(=O)c1ccc(S(=O)(=O)N2CCCC2)cc1 | 9% | 13µM* | 16% | 1% | ?
O=C(c1cnc2n(c1=O)CCS2)N(c1ccccc1)C1CCCCC1 | 6% | 6.6µM* | -6% | 1% | ?
COC(=O)c1c(C)[nH]c(C(=O)COC(=O)CCNS(=O)(=O)c2cccc(C(F)(F)F)c2)c1C | -2% | 66% | nt | 6% | -4%
CCN(CC)CCn1c(=O)n(-c2ccc(Cl)cc2)c(=O)c2c3c(sc21)CN(C)CC3 | -6% | -15% | 17% | -2% | 4.7µM*
CCN(CC)CCCCNc1ncc2cc(-c3cc(OC)cc(OC)c3)c(NC(=O)NC(C)(C)C)nc2n1 | 9% | 9.3µM* | -12% | 2%[18.4 µM] | ?
NC(=O)CN1C(=O)NC2(CCCc3sccc32)C1=O (stereo not given) | -1% | 1% | -5% | 8% | -6%
COc1ccc(NS(=O)(=O)c2cc(N/C(=N\S(=O)(=O)c3ccccc3)c3ccc(F)cc3)ccc2Cl)cc1 | -2% | 10µM* | 0% | 5% | ?
COc1ccccc1C(CNC(=O)CCNC(=O)c1ccccc1Cl)N1CCCC1 (stereo not given) | nt | 0% | nt | -5% | ?
